Records with an inconclusive call do not appear. Calls of active or inactive are those of the source. Unless noted, calls come from the whole dose curve.
How the values were obtained:
[1] = Nuclear factor erythroid 2-related factor 2/antioxidant responsive element (Nrf2/ARE) small molecule agonists: qHTS cell viability counter screen in human keratinocytes (AID 1919968; active = well fitted curve in the direction sought with a large enough effect in the repeat runs; an effect the other way counts as inactive or inconclusive; note: nearly all actives have a fitted effect of over 55% in size; note: potency is the fitted concentration of half-maximal effect)
Procedure, shortened: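 KeratinoSens cells (HaCaT keratinocytes stably carrying an ARE-luciferase reporter) were seeded at 1,500 cells/well and rested 5 h at 37 C/5% CO2. They were then exposed to compounds in DMSO for 23 h. Viability was read by CellTiter-Fluor fluorescence after 1 h.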

[2] = target: Gonadotropin-releasing hormone receptor (Homo sapiens) (UniProt P30968); test: Human gonadotropin-releasing hormone receptor (GnRHR) small molecule agonists, calcium flux assay in GnRHR-HEK293 cells (AID 1920063); note: nearly all actives have a fitted effect of over 35% in size
Procedure, shortened: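 HEK293 cells stably expressing human GnRHR were plated 18 h at 37 °C, loaded with calcium dye 1 h at 37 °C, then given compound in agonist mode; fluorescence (Ex/Em 480/540) read kinetically for 3 min at 1 s intervals.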

[3] = target: KiSS-1 receptor (Homo sapiens) (UniProt Q969F8); test: Human kisspeptin (KISS1R) small molecule agonists, calcium flux assay in KISS1R-HEK293 cells (AID 1920064; active = well fitted curve in the direction sought with a large enough effect in the repeat runs; an effect the other way counts as inactive or inconclusive)
Procedure, shortened: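 HEK293 cells stably expressing human KISS1R were plated 18 h at 37 °C, loaded with calcium dye for 1 h at 37 °C, then given compound by pin tool. Fluorescence (Ex/Em 480/540) was read kinetically for 3 min.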

[4] = G protein-coupled receptor (GPCR) small molecule agonists, calcium flux assay: HEK293 wild type cell line counter screen (AID 1920065)
Procedure, shortened: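 Cells were plated and cultured 18 h at 37 C/5% CO2, then loaded with calcium dye for 1 h at 37 C. Compounds in DMSO were pin-transferred in agonist mode, and fluorescence (Ex/Em 480/540) was read kinetically for 3 min at 1 s intervals.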

[5] = p53 small molecule agonists, cell-based qHTS assay with human liver microsomes: qHTS cell viability counter screen (AID 1963579); note: nearly all actives have a fitted effect of over 45% in size
Procedure, shortened: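 p53RE-bla cells, 4,000/well, dosed 5 hours after plating, with human liver microsomes (0.5 mg/mL final) plus NADPH (0.5 mg/mL final), 16 hours at 37 C. Viability read as CellTiter-Glo luminescence after 30 min at room temperature.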

[6] = p53 small molecule agonists, cell-based qHTS assay with rat liver microsomes: qHTS cell viability counter screen (AID 1963580); note: nearly all actives have a fitted effect of over 45% in size; note: potency is the fitted concentration of half-maximal effect
Procedure, shortened: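 Intracellular ATP, by CellTiter-Glo luminescence, defines viability. HCT-116 p53RE-bla cells, 4,000 per well, were compound-treated in the presence of rat liver microsomes and NADPH for 16 h at 37 C.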

[7] = p53 small molecule agonists, cell-based qHTS assay: qHTS cell viability counter screen (AID 1963581); note: nearly all actives have a fitted effect of over 45% in size
Procedure, shortened: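 p53RE-bla HCT-116 cells were exposed to compounds for 16 h at 37 C; after the beta-lactamase FRET read in the same wells, CellTiter-Glo was added and luminescence (intracellular ATP) read after 30 min at room temperature.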

[8] = target: 5-hydroxytryptamine receptor 2A (Homo sapiens) (UniProt P28223); test: 5-hydroxytryptamine receptor 2A (HTR2A) small molecule agonists, cell-based qHTS assay (AID 1963587); note: nearly all actives have a fitted effect of over 30% in size
Procedure, shortened: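 Kinetic calcium-flux fluorescence (2 min, 1 sec intervals) after compound addition in agonist mode. HTR2A-CHO cells were cultured 18 h, then dye-loaded 1 h at 37 C.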

[9] = target: Muscarinic acetylcholine receptor M1 (Homo sapiens) (UniProt P11229); test: Cholinergic receptor muscarinic 1 (CHRM1) small molecule agonists, cell-based qHTS assay (AID 1963589); note: nearly all actives have a fitted effect of over 35% in size
Procedure, shortened: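 CHO cells stably expressing human CHRM1, seeded 18 h at 37 C/5% CO2, dye-loaded 1 h at 37 C, then given compound in agonist mode; intracellular calcium fluorescence read kinetically at 1 s intervals. Fifteen concentrations, three independent runs.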

[10] = p53 small molecule agonists, cell-based qHTS assay with human liver microsomes (AID 1963577)
Procedure, shortened: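 p53RE-bla cells, 4,000/well, compound added after 5 h, with human liver microsomes 0.5 mg/mL and NADPH 0.5 mg/mL final; 16 h at 37 C, then LiveBLAzer 2 h RT, fluorescence.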

[11] = p53 small molecule agonists, cell-based qHTS assay with rat liver microsomes (AID 1963578)
Procedure, shortened: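 p53RE-bla cells, 4,000/well, pre-incubated 5 h, then given compounds plus rat liver microsomes (0.5 mg/mL final) and NADPH (0.5 mg/mL final). Incubation 16 h at 37 C; beta-lactamase reporter read by LiveBLAzer fluorescence after 2 h at room temperature.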

[12] = p53 small molecule agonists, cell-based qHTS assay (AID 1963582; active = well fitted activation curve with a large enough effect in the signal ratio in the repeat runs, not every such curve was filed as active; the % refers to the signal ratio)
Procedure, shortened: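 p53RE-bla beta-lactamase reporter cells rested 5 h at 37 C/5% CO2, then received compounds in DMSO by pin transfer and were incubated 16 h at 37 C. LiveBLAzer B/G FRET substrate was loaded for 2 h at room temperature before fluorescence reading.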

[13] = target: 5-hydroxytryptamine receptor 2A (Homo sapiens) (UniProt P28223); test: 5-hydroxytryptamine receptor 2A (HTR2A) small molecule antagonists, cell-based qHTS assay (AID 1963586); note: nearly all actives have a fitted effect of over 45% in size
Procedure, shortened: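 Antagonist-mode intracellular calcium assay: DOI (4 nM) added after 5 min compound pre-incubation at room temperature to dye-loaded HTR2A-CHO cells. Fluorescence followed for 3 min, sampled every second.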

[14] = target: Muscarinic acetylcholine receptor M1 (Homo sapiens) (UniProt P11229); test: Cholinergic receptor muscarinic 1 (CHRM1) small molecule antagonists, cell-based qHTS assay (AID 1963588); note: nearly all actives have a fitted effect of over 40% in size
Procedure, shortened: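 CHRM1-CHO calcium-flux assay, antagonist mode. Cells were seeded 18 h, dye-loaded 1 h at 37 C and given compound for 5 min at RT, then acetylcholine was added at 50nM. FDSS fluorescence was read 3 min; 15 concentrations, three runs.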

[15] = cAMP Responsive Elements (CRE) small molecule antagonists, cell-based qHTS assay (AID 1963591; active = well fitted inhibition curve with a large enough effect in the signal ratio in the repeat runs, not every such curve was filed as active; the % refers to the signal ratio)
Procedure, shortened: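 CRE-bla HEK293T cells were plated 18 h at 37 °C/5% CO2, pinned with compound in DMSO, then stimulated with NKH477 at 0.25 uM final for 3 h. LiveBLAzer B/G FRET substrate was added and plates incubated 2 h at room temperature.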

[16] = target: Beta-2 adrenergic receptor (Homo sapiens) (UniProt P07550); test: Adrenergic beta2 receptor (ADRB2) small molecule antagonists, cell-based qHTS assay (AID 1963592); note: series mostly up to about 92 µM; nearly all actives have a fitted effect of over 50% in size
Procedure, shortened: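 Cells (CHO, stable ADRB2 overexpression) incubated 18-20hr at 37C; compounds added from DMSO; agonist mix (1nM isoproterenol, 100uM IBMX, 25uM Ro-20-1724) added; 0.5hr RT; d2-cAMP and anti-cAMP-cryptate added; 1hr RT; 665/615 nm read.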

[17] = target: D(2) dopamine receptor (Homo sapiens) (UniProt P14416); test: Dopamine D2 receptor (DRD2) small molecule agonists, cell-based qHTS assay (AID 1963594); note: nearly all actives have a fitted effect of over 35% in size
Procedure, shortened: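 cAMP accumulation in DRD2-HEK293 cells measured by HTRF after 1 h detection; compounds added 10 min before NKH477 (200nM […]) forskolin-analogue stimulation, 30 min at room temperature, with Ro20-1724 present at 0.1 mM final.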

[18] = target: Beta-2 adrenergic receptor (Homo sapiens) (UniProt P07550); test: Adrenergic beta2 receptor (ADRB2) small molecule agonists, cell-based qHTS assay (AID 1963593);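 note: CHO cells stably overexpressing human ADRB2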
Procedure, shortened: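 CHO cells stably over-expressing ADRB2 were plated overnight at 37C, then dosed with compounds plus a stimulation mix containing 100uM IBMX and 25uM Ro-20-1724 for 0.5hr at room temperature. cAMP was measured by HTRF competition, 1hr.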

[19] = target: D(2) dopamine receptor (Homo sapiens) (UniProt P14416); test: Dopamine D2 receptor (DRD2) small molecule antagonists, cell-based qHTS assay (AID 1963595; active = well fitted inhibition curve with a large enough effect in the signal ratio in the repeat runs, with a control signal flat; the % refers to the signal ratio)
Procedure, shortened: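 HTRF cAMP read-out at 665 and 620 nm emission (340 nm excitation). Antagonist mode: compounds were tested against 12 nM quinpirole in DRD2-HEK293 cells, with 200 nM NKH477 raising cAMP and 0.1 mM Ro20-1724 blocking its breakdown.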

[20] = cAMP Responsive Elements (CRE) small molecule agonists, cell-based qHTS assay (AID 1963590)
Procedure, shortened: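 CRE-bla HEK 293T cells in DMEM with 10% dialyzed FBS, NEAA, pyruvate and 25 mM HEPES were plated 18 h at 37 C/5% CO2, then exposed to compounds in DMSO for 3 h before LiveBLAzer B/G FRET substrate addition.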
% is set by controls: 0 for no effect and ±100 for the full control effect.

Chain of 5-hydroxytryptamine receptor 2A (Homo sapiens) (P28223 whole entry, looked up): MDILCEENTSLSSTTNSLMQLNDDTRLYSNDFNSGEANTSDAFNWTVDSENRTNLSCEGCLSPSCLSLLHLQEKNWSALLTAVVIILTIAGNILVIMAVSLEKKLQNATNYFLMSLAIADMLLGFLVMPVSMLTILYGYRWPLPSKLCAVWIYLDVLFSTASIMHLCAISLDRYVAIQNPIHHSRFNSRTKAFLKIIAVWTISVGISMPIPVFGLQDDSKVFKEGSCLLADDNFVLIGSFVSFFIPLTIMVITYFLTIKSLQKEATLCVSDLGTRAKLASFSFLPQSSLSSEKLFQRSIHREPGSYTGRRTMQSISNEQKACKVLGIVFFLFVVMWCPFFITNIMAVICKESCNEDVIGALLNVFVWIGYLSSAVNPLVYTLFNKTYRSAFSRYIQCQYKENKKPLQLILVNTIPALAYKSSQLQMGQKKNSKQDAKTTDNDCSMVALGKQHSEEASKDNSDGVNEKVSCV
Chain of Muscarinic acetylcholine receptor M1 (Homo sapiens) (P11229 whole entry, looked up): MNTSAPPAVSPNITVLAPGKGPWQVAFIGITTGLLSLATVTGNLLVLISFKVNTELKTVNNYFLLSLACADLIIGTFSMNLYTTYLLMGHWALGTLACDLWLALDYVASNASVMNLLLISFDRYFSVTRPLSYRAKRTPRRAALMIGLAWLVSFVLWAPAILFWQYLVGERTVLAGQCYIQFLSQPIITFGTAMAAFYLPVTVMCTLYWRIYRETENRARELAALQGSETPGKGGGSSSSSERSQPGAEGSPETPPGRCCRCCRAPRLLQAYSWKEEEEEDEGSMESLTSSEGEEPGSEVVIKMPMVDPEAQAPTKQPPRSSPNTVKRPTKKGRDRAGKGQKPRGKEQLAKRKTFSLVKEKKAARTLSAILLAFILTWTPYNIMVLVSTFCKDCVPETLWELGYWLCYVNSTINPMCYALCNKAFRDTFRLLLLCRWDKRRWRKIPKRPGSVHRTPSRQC
Chain of KiSS-1 receptor (Homo sapiens) (Q969F8 whole entry, looked up): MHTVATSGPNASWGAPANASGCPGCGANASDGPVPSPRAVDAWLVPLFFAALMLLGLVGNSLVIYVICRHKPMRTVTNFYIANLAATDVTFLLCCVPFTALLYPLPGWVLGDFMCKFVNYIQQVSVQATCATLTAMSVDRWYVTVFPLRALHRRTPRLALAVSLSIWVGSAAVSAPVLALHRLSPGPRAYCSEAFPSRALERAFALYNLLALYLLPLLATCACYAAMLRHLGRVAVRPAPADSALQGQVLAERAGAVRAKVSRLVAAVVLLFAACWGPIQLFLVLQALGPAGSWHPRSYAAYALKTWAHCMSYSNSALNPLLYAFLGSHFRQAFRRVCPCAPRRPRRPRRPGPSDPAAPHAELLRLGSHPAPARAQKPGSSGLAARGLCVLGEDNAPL
Chain of Gonadotropin-releasing hormone receptor (Homo sapiens) (P30968 whole entry, looked up): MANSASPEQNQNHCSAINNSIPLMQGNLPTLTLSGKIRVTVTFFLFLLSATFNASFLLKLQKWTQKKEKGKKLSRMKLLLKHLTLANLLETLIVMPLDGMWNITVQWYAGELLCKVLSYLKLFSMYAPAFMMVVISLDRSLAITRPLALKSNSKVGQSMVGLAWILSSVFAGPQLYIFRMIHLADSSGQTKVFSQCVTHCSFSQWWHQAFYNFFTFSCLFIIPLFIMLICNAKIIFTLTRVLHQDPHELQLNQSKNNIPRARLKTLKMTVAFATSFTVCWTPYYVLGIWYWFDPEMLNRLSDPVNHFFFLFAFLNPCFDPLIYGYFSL
Chain of Beta-2 adrenergic receptor (Homo sapiens) (P07550 whole entry, looked up): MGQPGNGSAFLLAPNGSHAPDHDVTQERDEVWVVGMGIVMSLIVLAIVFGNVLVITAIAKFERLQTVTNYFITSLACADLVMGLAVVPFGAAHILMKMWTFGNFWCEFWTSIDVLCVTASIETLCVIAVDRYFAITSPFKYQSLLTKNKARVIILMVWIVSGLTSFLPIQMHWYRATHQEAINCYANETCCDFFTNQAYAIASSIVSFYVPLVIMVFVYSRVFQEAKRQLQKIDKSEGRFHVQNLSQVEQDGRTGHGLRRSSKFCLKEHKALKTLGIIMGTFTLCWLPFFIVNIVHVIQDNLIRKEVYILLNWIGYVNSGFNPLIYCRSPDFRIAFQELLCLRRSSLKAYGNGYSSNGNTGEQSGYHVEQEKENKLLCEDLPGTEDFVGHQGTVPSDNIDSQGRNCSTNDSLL
Chain of D(2) dopamine receptor (Homo sapiens) (P14416 whole entry, looked up): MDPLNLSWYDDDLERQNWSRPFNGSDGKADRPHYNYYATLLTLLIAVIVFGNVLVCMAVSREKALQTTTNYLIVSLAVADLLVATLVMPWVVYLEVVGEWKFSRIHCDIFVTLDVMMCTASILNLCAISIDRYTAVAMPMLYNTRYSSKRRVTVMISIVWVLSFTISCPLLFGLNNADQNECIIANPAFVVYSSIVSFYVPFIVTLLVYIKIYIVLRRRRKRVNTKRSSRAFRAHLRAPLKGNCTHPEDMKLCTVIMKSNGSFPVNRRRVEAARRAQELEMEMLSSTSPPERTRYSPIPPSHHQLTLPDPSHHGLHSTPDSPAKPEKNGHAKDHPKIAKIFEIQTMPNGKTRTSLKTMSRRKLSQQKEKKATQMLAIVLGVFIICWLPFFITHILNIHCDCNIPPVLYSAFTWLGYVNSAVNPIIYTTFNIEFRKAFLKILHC

CC(C)CC(C)Nc1ccc(Nc2ccccc2)cc1 (configuration not stated)
active: Potency [1] 53.5 µM | Potency [6] 45 µM
inactive: Potency [2] | Potency [3] | Potency [4] | Potency [5] | Potency [7] | Potency [8] | Potency [9]

Oc1cc(Cl)cc(Cl)c1
inactive: Potency [1] | Potency [2] | Potency [3] | Potency [10] | Potency [11] | Potency [5] | Potency [6] | Potency [7] | Potency [12] | Potency [13] | Potency [8] | Potency [14] | Potency [9] | Potency [15] | Potency [16] | Potency [17]

CCOP(=S)(OCC)SCCS(=O)(=O)CC
inactive: Potency [1] | Potency [2] | Potency [3] | Potency [5] | Potency [6] | Potency [7] | Potency [12] | Potency [8] | Potency [14] | Potency [9] | Potency [15] | Potency [16] | Potency [18] | Potency [17] | Potency [19]

CCOP(=S)(OCC)Oc1ncn(-c2ccccc2)n1
inactive: Potency [1] | Potency [2] | Potency [3] | Potency [4] | Potency [5] | Potency [6] | Potency [7] | Potency [13] | Potency [8] | Potency [14] | Potency [9] | Potency [16] | Potency [17] | Potency [19]

CN(C)C(=S)[S-].CN(C)C(=S)[S-].[Cu+2]
inactive: activity change [2] 5.57% [at 11.8 µM, hits give high values] | activation [3] 0.935% [at 15.8 µM] | activation [4] 0.103% [at 11.8 µM] | activity change, negative = cytotoxicity [5] -25.4% [at 13.5 µM] | activity, negative = inhibition [13] 13.6% [at 12.7 µM] | activation [8] 16.6% [at 15.9 µM] | activity, negative = inhibition [14] -2.33% [at 12.6 µM] | activation [9] 0.767% [at 15.8 µM] | activity change, negative = inhibition [15] -106% [at 18.9 µM] | activity change, negative = inhibition [16] 0.898% [at 19 µM] | activation [17] 0.949% [at 19 µM]
active: Potency [1] 0.297 µM

CCCCn1cc[n+](C)c1 (tested in a mixture with another compound)
inactive: Potency [1] | Potency [2] | Potency [3] | Potency [5] | Potency [6] | Potency [7] | Potency [8] | Potency [14] | Potency [9] | Potency [20] | Potency [15] | Potency [19]

CCCCn1cc[n+](C)c1.[Cl][Fe-]([Cl])([Cl])[Cl]
inactive: Potency [1] | Potency [2] | Potency [3] | Potency [4] | Potency [5] | Potency [7] | Potency [8] | Potency [14] | Potency [9] | Potency [15] | Potency [16] | Potency [18] | Potency [17] | Potency [19]

C#CCN1C(=O)COc2cc(F)c(N3C(=O)C4=C(CCCC4)C3=O)cc21
inactive: Potency [1] | Potency [2] | Potency [3] | Potency [5] | Potency [6] | Potency [7] | Potency [13] | Potency [8] | Potency [9] | Potency [16] | Potency [18] | Potency [17] | Potency [19]

O=C(NC(O)C(Cl)(Cl)Cl)NC(O)C(Cl)(Cl)Cl (configuration not stated)
inactive: Potency [1] | Potency [2] | Potency [3] | Potency [4] | Potency [5] | Potency [6] | Potency [7] | Potency [13] | Potency [8] | Potency [14] | Potency [20] | Potency [18] | Potency [17] | Potency [19]

CCOP(=S)(Oc1cnc(C(C)(C)C)nc1)OC(C)C (configuration not stated)
inactive: Potency [1] | Potency [2] | Potency [3] | Potency [4] | Potency [5] | Potency [7] | Potency [12] | Potency [8] | Potency [14] | Potency [9] | Potency [16] | Potency [17] | Potency [19]

Source: PubChem BioAssay (Tox21)
